# Measured values published in publication PMC13541613, “GHT-SELEX demonstrates unexpectedly high intrinsic sequence specificity and complex DNA binding of many human transcription factors”.
# Molecular target: ZNF721 full-length (Homo sapiens, UniProt Q8TF20-2 1-923)
# Assay: HT-SELEX; 20 mM HEPES pH 7, 140 mM KCl, 5 mM NaCl, 1 mM K2HPO4, 2 mM MgSO4, 100 uM EGTA, ZnSO4, 0.1% Tween20; room temperature, 1 h; high values mean tight binding
# Conditions: protein: ivt; tags: eGFP (N-terminal); dsDNA, one strand shown
# Procedure, shortened: (§1)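 Bead-immobilised tagged transcription factor (full-length or DNA-binding-domain fragment), made in HEK293 lysate or cell-free extract, was incubated with a randomized 40-base DNA library. Binding was for 1 h at room temperature in HEPES/KCl low-stringency buffer with Tween20. After washing and heat elution, bound DNA was PCR-amplified over successive cycles and Illumina-sequenced (~3 million 60 bp reads per sample). Binding signal is a relative k-mer count in selected reads; higher means tighter binding.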
# Sequence of ZNF721 full-length (Q8TF20 other isoform, or with tags, fused parts or gaps): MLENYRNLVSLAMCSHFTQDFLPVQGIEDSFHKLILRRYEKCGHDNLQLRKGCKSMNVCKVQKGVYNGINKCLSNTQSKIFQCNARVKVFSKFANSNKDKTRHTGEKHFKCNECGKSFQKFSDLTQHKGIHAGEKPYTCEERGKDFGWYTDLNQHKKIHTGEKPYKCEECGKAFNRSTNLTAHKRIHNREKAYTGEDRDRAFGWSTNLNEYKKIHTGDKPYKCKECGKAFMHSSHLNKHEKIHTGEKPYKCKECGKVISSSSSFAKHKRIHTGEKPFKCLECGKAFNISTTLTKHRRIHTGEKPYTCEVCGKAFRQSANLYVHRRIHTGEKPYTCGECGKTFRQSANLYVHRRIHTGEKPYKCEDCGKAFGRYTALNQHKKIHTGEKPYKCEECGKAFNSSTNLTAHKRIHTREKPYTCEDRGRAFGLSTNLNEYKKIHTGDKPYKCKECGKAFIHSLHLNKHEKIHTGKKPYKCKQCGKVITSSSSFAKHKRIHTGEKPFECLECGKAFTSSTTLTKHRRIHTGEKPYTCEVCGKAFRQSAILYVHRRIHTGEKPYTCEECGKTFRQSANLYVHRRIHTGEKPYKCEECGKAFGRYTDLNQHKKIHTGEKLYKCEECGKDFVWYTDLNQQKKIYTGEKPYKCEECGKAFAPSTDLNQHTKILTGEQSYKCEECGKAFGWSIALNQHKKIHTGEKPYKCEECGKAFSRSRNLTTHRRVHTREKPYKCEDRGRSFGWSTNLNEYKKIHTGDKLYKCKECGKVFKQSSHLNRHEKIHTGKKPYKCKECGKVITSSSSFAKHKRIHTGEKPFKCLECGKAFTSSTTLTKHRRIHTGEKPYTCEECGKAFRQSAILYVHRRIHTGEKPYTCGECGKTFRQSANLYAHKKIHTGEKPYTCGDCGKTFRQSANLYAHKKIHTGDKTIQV
row,Sequence,binding signal [relative 10-mer count]
1,CACCACCCTC,0.111
2,AGAAAAAAGC,0.36
3,ACCCACCCCG,0.133
4,CCCACGACCC,0.107
5,CAACAAAACA,0.111
6,CCCACCCACA,0.171
7,CCACCACCCC,0.455
8,CCCACCCCTC,0.188
9,AAAAAAGCGC,0.115
10,AAAAAAAGAA,0.104
11,CGCCCCACCC,0.236
12,GCAGCATACC,0.151
13,CCCCCCCCGC,0.151
14,CACCCCCCGC,0.132
15,TGTGTATGAA,0.169
16,CCCGACCCCC,0.178
17,CCCCCTCGCC,0.123
18,CCCCACCCGC,0.186
19,CTCCCCCGCC,0.118
20,CCCGCCCCCA,0.153

row,Sequence,binding signal [relative 10-mer count]
1,CGCCCGCCCC,0.126
2,CACCCACCCG,0.132
3,GGTGGTGGGA,0.157
4,AGCATACCCC,0.144
5,CCCCCCACCG,0.17
6,AAAAAAAAGC,0.653
7,CCCACCAACC,0.171
8,CCACCCCAAC,0.162
9,CCCTACCCCA,0.11
10,CCCACCTCCC,0.339
11,CCCACCCACC,0.425
12,GCCACCCCAC,0.129
13,CAGCGTACCC,0.239
14,CCCACCCAAC,0.172
15,CGCCCCCCTC,0.116
16,CCTCCCCGCC,0.138
17,AAGCTATCCC,0.172
18,CACCGCCACC,0.117
19,ACCCCTCCAC,0.11
20,AGGGTTTCCA,0.106

# Molecular target: ZNF721 DBD1 (Homo sapiens, UniProt Q8TF20-2 29-461)
# Sequence (Q8TF20 17-449): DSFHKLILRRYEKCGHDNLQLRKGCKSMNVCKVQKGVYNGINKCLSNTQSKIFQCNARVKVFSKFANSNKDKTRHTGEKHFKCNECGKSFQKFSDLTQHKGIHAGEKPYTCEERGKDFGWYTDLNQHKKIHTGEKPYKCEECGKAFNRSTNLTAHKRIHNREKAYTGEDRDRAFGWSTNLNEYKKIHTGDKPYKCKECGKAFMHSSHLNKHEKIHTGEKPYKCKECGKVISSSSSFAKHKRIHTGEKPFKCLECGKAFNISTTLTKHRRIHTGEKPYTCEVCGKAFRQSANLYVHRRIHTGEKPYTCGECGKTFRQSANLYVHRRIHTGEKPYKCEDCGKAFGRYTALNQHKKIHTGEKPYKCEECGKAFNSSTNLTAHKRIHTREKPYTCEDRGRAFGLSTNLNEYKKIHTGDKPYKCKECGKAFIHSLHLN
# Assay: as above
# Conditions: protein: ivt; tags: eGFP (N-terminal); dsDNA, one strand shown
# Procedure, shortened: as §1
row,Sequence,binding signal [relative 10-mer count]
1,CACCACCCTC,0.00537
2,AGAAAAAAGC,0.107
3,ACCCACCCCG,0.00491
4,CCCACGACCC,0.00564
5,CAACAAAACA,0.00174
6,CCCACCCACA,0.00688
7,CCACCACCCC,0.0194
8,CCCACCCCTC,0.01
9,AAAAAAGCGC,0.0212
10,AAAAAAAGAA,0.00867
11,CGCCCCACCC,0.00844
12,GCAGCATACC,0.00147
13,CCCCCCCCGC,0.00399
14,CACCCCCCGC,0.00537
15,TGTGTATGAA,0.203
16,CCCGACCCCC,0.00628
17,CCCCCTCGCC,0.0061
18,CCCCACCCGC,0.00651
19,CTCCCCCGCC,0.0056
20,CCCGCCCCCA,0.00706

row,Sequence,binding signal [relative 10-mer count]
1,CGCCCGCCCC,0.00408
2,CACCCACCCG,0.0039
3,GGTGGTGGGA,0.00784
4,AGCATACCCC,0.0115
5,CCCCCCACCG,0.00605
6,AAAAAAAAGC,0.113
7,CCCACCAACC,0.00794
8,CCACCCCAAC,0.00601
9,CCCTACCCCA,0.00491
10,CCCACCTCCC,0.017
11,CCCACCCACC,0.0187
12,GCCACCCCAC,0.00472
13,CAGCGTACCC,0.00229
14,CCCACCCAAC,0.00679
15,CGCCCCCCTC,0.00422
16,CCTCCCCGCC,0.00697
17,AAGCTATCCC,0.105
18,CACCGCCACC,0.00339
19,ACCCCTCCAC,0.00472
20,AGGGTTTCCA,0.00128
